Screens from PubChem.
Hits are enriched below; roughly 17% of the tested compounds scored in any of these assays.
DT40 TDP1 no CPT: qHTS for Inhibitors of human tyrosyl-DNA phosphodiesterase 1 (TDP1): qHTS in cells in absence of CPT | DT40 Tdp1-/- hTDP1 cells, no CPT, ATP luminescence, 48 h | Potency, µM (doses to about 46.2 µM), inactives show at the top dose activity change, negative = growth inhibition, usual class: inhibitors | 15% of 420,000 active; further: on the % scale 0 is the no-effect control and ±100 the full control effect; nearly all actives have a fitted effect of over 55% in size
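Camptothecin absent (DMSO only). Human TDP1-complemented DT40 knockout cells, 400 cells/well, 37 °C for minimum 48 hr; ATP measured via CellTiter-Glo, 30 min dark incubation, luminescence.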
ATXN2 expr inh: Primary qHTS for Inhibitors of ATXN expression; 0.72% of 360,000 active; Potency, µM (series often up to 57 µM), without a hit: at the highest dose activity change, negative = inhibition, hits mostly inhibitors; AID 1745845, 2022; HEK-293 ATXN2-luciferase reporter, luminescence, 24 h; further: on the % scale 0 is the no-effect control and ±100 the full control effect; nearly all actives have a fitted effect of over 55% in size
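qHTS (up to 57 uM final) was run with 24 h compound exposure of reporter cells at 37 °C. Each well was multiplexed: SteadyGlo luminescence measured ATXN2-luciferase expression after a fluorogenic Gly-Phe-AFC viability readout (25 uM final).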
HepG2 tox: qHTS for Inhibitors of TGF-b: Cytotox Counterscreen | HepG2 CAGA-GFP viability, ATP luminescence, 18 h | AID 588856, 2011 | Potency, µM (titrated, usually from 46.1 µM), without a hit: top-dose activity change, negative = cytotoxicity, hits mostly cytotoxic | 0.76% of 410,000 active
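HepG2 CAGA-GFP cells (1000/well, DMEM with 1% FBS) received compound, then TGF-beta at 500 pg/mL final, and were incubated 18 hours at 37 degrees C. Viability was read by CellTiter-Glo luminescence. Media-only wells were set as complete cell-killing and DMSO as no toxicity.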
ATXN viability: Viability Counterscreen for Primary qHTS for Inhibitors of ATXN expression. S2 cells (HEK-293 line with an ATXN2-luciferase reporter) viability, CellTiter-Fluor protease fluorescence, 24 h. Potency, µM (top dose mostly 56.7 µM), hits mostly cytotoxic. 0.49% of 400,000 active. AID 651635, 2014; further: nearly all actives have a fitted effect of over 40% in size
DT40 TDP1 CPT: qHTS for Inhibitors of human tyrosyl-DNA phosphodiesterase 1 (TDP1): qHTS in cells in presence of CPT; chicken DT40 Tdp1-/-;hTDP1 cells + 20 nM CPT, ATP luminescence, 48 h; Potency, µM (highest dose often 46.2 µM), for inactives: top-dose activity change, negative = growth inhibition, actives largely listed as inhibitors; 12% of 420,000 active; AID 686979, 2013; further: on the % scale 0 is the no-effect control and ±100 the full control effect; nearly all actives have a fitted effect of over 55% in size
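Chicken DT40 Tdp1-/- cells complemented with human TDP1, 400 cells/well, exposed to compounds plus 20 nM camptothecin for at least 48 h at 37 C; viability read as ATP content by CellTiter-Glo luminescence.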
TGFb inhibitor: qHTS for Inhibitors of TGF-b; Potency, µM (highest dose often 46.1 µM), for inactives: top-dose activity, negative = inhibition, usual class: inhibitors; 1.2% of 410,000 active; HepG2 CAGA-GFP TGF-b/SMAD3 reporter, GFP fluorescence, 18 h; TGF-beta stimulated, 500 pg/mL final; further: on the % scale 0 is the no-effect control and ±100 the full control effect; nearly all actives have a fitted effect of over 65% in size
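First, reporter cells (HEPG2 CAGA-GFP) rested 2 h at 37 degrees C. Next, compounds were pinned in and TGF-beta added to 500 pg/mL final. After 18 h, GFP was imaged per cell and summed per well.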
Starred values were filed as active, the others as inactive. The call rests on the fitted dose curve; in most records, active means well fitted curve in the direction sought with a large enough effect; inconclusive means small, poorly fitted or top-dose-only effect, or another doubt; inactive means no such curve, though single readings can be large; an effect the other way counts as inactive or inconclusive. Potency means the concentration at half of the fitted maximal effect.

What do the screens show for `CC1CN(C(=O)c2cc(S(=O)(=O)N3CCCC3)c(Cl)cc2Cl)CC(C)O1` (stereo not drawn)?
DT40 TDP1 no CPT: 18µM*; ATXN2 expr inh: -12%; HepG2 tox: -17%; ATXN viability: inactive; DT40 TDP1 CPT: 13µM*; TGFb inhibitor: -12%

What do the screens show for `Cn1nnnc1SCC(=O)N1c2ccccc2Sc2ccccc21`?
DT40 TDP1 no CPT: 15µM*; ATXN2 expr inh: -3%; HepG2 tox: -11%; ATXN viability: inactive; DT40 TDP1 CPT: 10µM*; TGFb inhibitor: 4%

Results for NS(=O)(=O)c1ccc(CCNS(=O)(=O)Cc2ccc(Cl)cc2)cc1 ?
DT40 TDP1 no CPT: -27%; ATXN2 expr inh: 3%; HepG2 tox: -17%; ATXN viability: inactive; DT40 TDP1 CPT: 5%; TGFb inhibitor: 1%

How did CCS(=O)(=O)c1nc(S(=O)(=O)c2ccc(Cl)cc2)c(N2CCc3ccccc3C2)s1 do in these assays?
DT40 TDP1 no CPT: inconclusive; ATXN2 expr inh: -26%; HepG2 tox: -22%; ATXN viability: inactive; DT40 TDP1 CPT: inconclusive; TGFb inhibitor: -3%

Results for C#CCOc1ccccc1CNc1ccccc1 ?
DT40 TDP1 no CPT: -24%; HepG2 tox: -5%; ATXN viability: inactive; DT40 TDP1 CPT: -7%; TGFb inhibitor: -2%

Results for Cc1ccc(C)c(OCCCC(=O)Nc2ccccc2C(N)=O)c1 ?
DT40 TDP1 no CPT: 16µM*; HepG2 tox: -13%; ATXN viability: inactive; DT40 TDP1 CPT: inconclusive; TGFb inhibitor: 4%

How did COc1ccc(N2CCN(S(=O)(=O)CCNC(=O)Cc3ccc(Cl)cc3)CC2)cc1 do in these assays?
DT40 TDP1 no CPT: -23%; HepG2 tox: 0%; DT40 TDP1 CPT: 3%; TGFb inhibitor: 7%

Results for COc1ccccc1NS(=O)(=O)c1cc(NC(=O)COc2ccccc2)ccc1N1CCOCC1 ?
DT40 TDP1 no CPT: inconclusive; ATXN2 expr inh: 3%; HepG2 tox: 3%; ATXN viability: inactive; DT40 TDP1 CPT: inconclusive; TGFb inhibitor: -12%

How did CC(C)(C)c1ccc(-n2ncc3c2CCCC3NC(=O)c2ccncc2)cc1 (stereo not drawn) do in these assays?
DT40 TDP1 no CPT: 10µM*; ATXN2 expr inh: -8%; HepG2 tox: -6%; ATXN viability: inactive; DT40 TDP1 CPT: 12µM*; TGFb inhibitor: inconclusive

What do the screens show for `CCN1CCCC1CNC(=O)Cn1cccc1C(=O)c1ccccc1C` (stereo not drawn)?
DT40 TDP1 no CPT: -18%; ATXN2 expr inh: -4%; HepG2 tox: 11%; ATXN viability: inactive; DT40 TDP1 CPT: 4%; TGFb inhibitor: 6%

Results for COc1ccc(N(CC(=O)N2CCN(Cc3ccccc3)CC2)S(=O)(=O)c2ccccc2)cc1 ?
DT40 TDP1 no CPT: inconclusive; ATXN2 expr inh: 4%; HepG2 tox: -25%; ATXN viability: inactive; DT40 TDP1 CPT: inconclusive; TGFb inhibitor: 0%

How did CCOC(=O)c1cc2c(=O)n3ccccc3nc2n(Cc2ccco2)c1=NC(=O)c1cccc(C)c1 do in these assays?
DT40 TDP1 no CPT: inconclusive; ATXN2 expr inh: 0%; HepG2 tox: -26%; DT40 TDP1 CPT: 23µM*; TGFb inhibitor: 23%

What do the screens show for `COc1ccc(-c2csc(N3N=C(C)C(C)C3=O)n2)cc1` (stereo not drawn)?
DT40 TDP1 no CPT: inconclusive; ATXN2 expr inh: -7%; HepG2 tox: -23%; ATXN viability: inconclusive; DT40 TDP1 CPT: inconclusive; TGFb inhibitor: -16%
